In ChEMBL document CHEMBL4513146, “CO-ADD screening of Karazin Kharkiv National University (Ukraine) compounds”:
Potency and affinity values are given separately.

System: Klebsiella pneumoniae
Conditions: Concentration 32 ug.mL-1;; ASSAY_TEST Inhibition of Bacterial Growth; detection method Absorption (OD600); MEDIA CAMHB; plate type 384well; NBS; CORNING #3640; time 18 hr

SMILES | Inhibition [%]
CC(C)c1nnc2c(=O)n(CC(=O)Nc3ccc(F)cc3F)c3ccccc3n12 | 15.02
COc1cccc(Oc2nccn3c(=O)n(CC(=O)Nc4cc(C)c(Cl)cc4OC)nc23)c1 | -0.9
Cc1cc(C)cc(Nc2nc(C)cc3nn(CC(=O)Nc4cccc(Cl)c4)c(=O)n23)c1 | 7.28
COc1ccccc1-n1ccn2c(SCC(=O)Nc3ccc4c(c3)OCO4)nnc2c1=O | 8.58
COC(=O)c1ccc(NC(=O)Cn2c(=O)c3nnc(C(C)C)n3c3ccccc32)cc1 | 11.69
COC(=O)c1ccccc1NC(=O)CSc1nc2ccccc2n2c(C(C)C)nnc12 | 12.98
Cc1cccc(CSc2nnc3c(=O)n(-c4ccc(Br)cc4)ccn23)c1 | -2.02
Cc1cc(C)cc(N(Cc2cccc(Cl)c2)S(=O)(=O)c2cccn3cnnc23)c1 | 9.53
COc1ccccc1-n1ccn2c(SCC(=O)Nc3ccc(F)cc3F)nnc2c1=O | 8.27
O=C(Cn1nc2c(N3CCOCC3)nccn2c1=O)N1CCN(c2ccccc2F)CC1 | 8.66
COc1cccc(-n2ccn3c(SCC(=O)Nc4ccc(Br)cc4)nnc3c2=O)c1 | -3.95
O=c1c2sccc2n2c(=O)n(Cc3ccc(Cl)cc3)nc2n1Cc1cccs1 | -1.66
Cc1ccc(Oc2nccn3c(=O)n(CC(=O)Nc4cccc(Cl)c4)nc23)cc1 | 2.02
CCOc1ccc(-n2ccn3c(SCC(=O)Nc4ccc(C)cc4)nnc3c2=O)cc1 | 16.35
O=c1n(Cc2cccc(C(F)(F)F)c2)nc2c(S(=O)(=O)N3CCCC3)cccn12 | 13.65
O=C(CSc1nnc2c(=O)n(-c3ccccc3)ccn12)Nc1ccc(F)cc1 | 3.51
Cc1ccc2c(c1)N(C(=O)Cn1nc3ccc(S(=O)(=O)C(C)(C)C)nn3c1=O)CCO2 | 13.78
O=C(CCc1nnc2c3cc(-c4ccccc4)nn3ccn12)N1CCN(C(=O)c2ccco2)CC1 | 11.67
COc1ccc(NC(=O)Cn2nc3c(N4CCOCC4)nccn3c2=O)c(OC)c1 | 20.77
COc1ccc(NC(=O)CSc2nc3ccccc3n3cnnc23)cc1OC | 13.64

SMILES | Inhibition [%]
Cc1nnc2c(SCC(=O)Nc3ccc(F)cc3F)nc3ccccc3n12 | 16.48
Cc1cc2nn(CC(=O)Nc3cccc(F)c3)c(=O)n2c(Nc2ccc(F)c(C)c2)n1 | 7.53
Cc1ccc(C)c(Cn2nc3n(CC(C)C)c(=O)c4sccc4n3c2=O)c1 | 7.9
COc1ccc(NC(=O)CSc2nnc3ccc(C(=O)Nc4cccc(F)c4)cn23)cc1 | 4.36
Cc1ccc(NC(=O)Cn2c(=O)c3nnc(C(C)C)n3c3ccccc32)cc1C | 11.54
Cc1ccc(NC(=O)Cn2nc3ccc(SC4CCCCC4)nn3c2=O)cc1C | -2.51
Cc1ccc(-n2ccn3c(=O)n(Cc4c(F)cccc4Cl)nc3c2=O)cc1C | 16.81
COc1cccc(Sc2nc3ccccc3n3c(=O)n(CC(=O)Nc4ccc(C)cc4)nc23)c1 | 9.1
Cc1cc(C)cc(Nc2nc(C)cc3nn(CC(=O)Nc4ccc(C)c(F)c4)c(=O)n23)c1 | 19.17
Cc1ccc(-c2ccc3nnc(CCC(=O)NCc4cccc(Br)c4)n3n2)cc1 | 20.54
Cc1ccc(NC(=O)Cn2nc3ccc(-c4ccc(Cl)cc4)nn3c2=O)cc1F | 2.59
CCC(C)NC(=O)c1ccc2c(=O)n(C3CC3)c3nn(CC(=O)NC(C)C)c(=O)n3c2c1 (stereo not given) | 17.09
Cc1cc2nn(CC(=O)Nc3ccc4c(c3)OCCO4)c(=O)n2c(Nc2ccccc2C)n1 | 6.73
Cc1ccc(-c2cc3c4nn(CC(=O)N5CCN(c6ccc(F)cc6)CC5)c(=O)n4ccn3n2)cc1C | 7.51
COc1cccc(-n2ccn3c(SCC(=O)c4c[nH]c5ccccc45)nnc3c2=O)c1 | 10.78
O=c1n(Cc2cccc(C(F)(F)F)c2)nc2ccc(S(=O)(=O)N3CCCC3)cn12 | 10.57
COc1ccc(NC(=O)Cn2c(=O)c3nnc(C(C)C)n3c3ccccc32)cc1Cl | 7.18
Cc1ccc(NC(=O)Cn2nc3c4cc(-c5ccc(C)c(C)c5)nn4ccn3c2=O)c(C)c1 | -6.92
CCCCc1ccc(NC(=O)Cn2nc3ccc(C(=O)Nc4ccc(OC)cc4)cn3c2=O)cc1 | -3.83
CSc1cccc(NC(=O)Cn2nc3c(Sc4ccccc4)nccn3c2=O)c1 | 1.1

System: Candida albicans
Conditions: Concentration 32 ug.mL-1; ASSAY_TEST Inhibition of Fungal Growth; detection method Absorption (OD530)

SMILES | Inhibition [%]
CC(C)c1nnc2c(=O)n(CC(=O)Nc3ccc(F)cc3F)c3ccccc3n12 | 0.81
COc1cccc(Oc2nccn3c(=O)n(CC(=O)Nc4cc(C)c(Cl)cc4OC)nc23)c1 | 1.25
Cc1cc(C)cc(Nc2nc(C)cc3nn(CC(=O)Nc4cccc(Cl)c4)c(=O)n23)c1 | 4.92
COc1ccccc1-n1ccn2c(SCC(=O)Nc3ccc4c(c3)OCO4)nnc2c1=O | 4.47
COC(=O)c1ccc(NC(=O)Cn2c(=O)c3nnc(C(C)C)n3c3ccccc32)cc1 | -0.03
COC(=O)c1ccccc1NC(=O)CSc1nc2ccccc2n2c(C(C)C)nnc12 | -0.8
Cc1cccc(CSc2nnc3c(=O)n(-c4ccc(Br)cc4)ccn23)c1 | 2.08
Cc1cc(C)cc(N(Cc2cccc(Cl)c2)S(=O)(=O)c2cccn3cnnc23)c1 | 1.12
COc1ccccc1-n1ccn2c(SCC(=O)Nc3ccc(F)cc3F)nnc2c1=O | 0.36
O=C(Cn1nc2c(N3CCOCC3)nccn2c1=O)N1CCN(c2ccccc2F)CC1 | 0.78
COc1cccc(-n2ccn3c(SCC(=O)Nc4ccc(Br)cc4)nnc3c2=O)c1 | 5.78
O=c1c2sccc2n2c(=O)n(Cc3ccc(Cl)cc3)nc2n1Cc1cccs1 | 32.28
Cc1ccc(Oc2nccn3c(=O)n(CC(=O)Nc4cccc(Cl)c4)nc23)cc1 | 5.47
CCOc1ccc(-n2ccn3c(SCC(=O)Nc4ccc(C)cc4)nnc3c2=O)cc1 | 4.07
O=c1n(Cc2cccc(C(F)(F)F)c2)nc2c(S(=O)(=O)N3CCCC3)cccn12 | 1.01
O=C(CSc1nnc2c(=O)n(-c3ccccc3)ccn12)Nc1ccc(F)cc1 | 4.29
Cc1ccc2c(c1)N(C(=O)Cn1nc3ccc(S(=O)(=O)C(C)(C)C)nn3c1=O)CCO2 | 0.51
O=C(CCc1nnc2c3cc(-c4ccccc4)nn3ccn12)N1CCN(C(=O)c2ccco2)CC1 | 2.11
COc1ccc(NC(=O)Cn2nc3c(N4CCOCC4)nccn3c2=O)c(OC)c1 | 0.63
COc1ccc(NC(=O)CSc2nc3ccccc3n3cnnc23)cc1OC | 4.39

SMILES | Inhibition [%]
Cc1nnc2c(SCC(=O)Nc3ccc(F)cc3F)nc3ccccc3n12 | 0.69
Cc1cc2nn(CC(=O)Nc3cccc(F)c3)c(=O)n2c(Nc2ccc(F)c(C)c2)n1 | 6.76
Cc1ccc(C)c(Cn2nc3n(CC(C)C)c(=O)c4sccc4n3c2=O)c1 | -1.65
COc1ccc(NC(=O)CSc2nnc3ccc(C(=O)Nc4cccc(F)c4)cn23)cc1 | 3.08
Cc1ccc(NC(=O)Cn2c(=O)c3nnc(C(C)C)n3c3ccccc32)cc1C | 4.79
Cc1ccc(NC(=O)Cn2nc3ccc(SC4CCCCC4)nn3c2=O)cc1C | 4.67
Cc1ccc(-n2ccn3c(=O)n(Cc4c(F)cccc4Cl)nc3c2=O)cc1C | 1.02
COc1cccc(Sc2nc3ccccc3n3c(=O)n(CC(=O)Nc4ccc(C)cc4)nc23)c1 | 4.31
Cc1cc(C)cc(Nc2nc(C)cc3nn(CC(=O)Nc4ccc(C)c(F)c4)c(=O)n23)c1 | 3.06
Cc1ccc(-c2ccc3nnc(CCC(=O)NCc4cccc(Br)c4)n3n2)cc1 | 1.13
Cc1ccc(NC(=O)Cn2nc3ccc(-c4ccc(Cl)cc4)nn3c2=O)cc1F | -1.16
CCC(C)NC(=O)c1ccc2c(=O)n(C3CC3)c3nn(CC(=O)NC(C)C)c(=O)n3c2c1 (stereo not given) | -1.34
Cc1cc2nn(CC(=O)Nc3ccc4c(c3)OCCO4)c(=O)n2c(Nc2ccccc2C)n1 | 7.15
Cc1ccc(-c2cc3c4nn(CC(=O)N5CCN(c6ccc(F)cc6)CC5)c(=O)n4ccn3n2)cc1C | 1.65
COc1cccc(-n2ccn3c(SCC(=O)c4c[nH]c5ccccc45)nnc3c2=O)c1 | 4.57
O=c1n(Cc2cccc(C(F)(F)F)c2)nc2ccc(S(=O)(=O)N3CCCC3)cn12 | 0.2
COc1ccc(NC(=O)Cn2c(=O)c3nnc(C(C)C)n3c3ccccc32)cc1Cl | 3.46
Cc1ccc(NC(=O)Cn2nc3c4cc(-c5ccc(C)c(C)c5)nn4ccn3c2=O)c(C)c1 | -0.38
CCCCc1ccc(NC(=O)Cn2nc3ccc(C(=O)Nc4ccc(OC)cc4)cn3c2=O)cc1 | 18.36
CSc1cccc(NC(=O)Cn2nc3c(Sc4ccccc4)nccn3c2=O)c1 | 18.38
